From PubChem BioAssay
An excerpt weighted towards active compounds, which were near 3.9% of everything screened.
PrPC surface inh – inhibitors of human cell surface prion protein PrPC | P04156 | TR-FRET read-out | inhibition, % at 13.8 µM | actives 0.43% (n = 370,000); in the data active = inhibition above about 24%; also: 0% = median of the test wells and 100% = reference compound wells
Mtb FBA inh – inhibitors of M. tuberculosis fructose-bisphosphate aldolase | actives 2.3% (n = 360,000) | inhibition, % at 1 µM | P9WQA3 | purified M. tuberculosis FBA, fluorescence read-out; in the data active = inhibition above about 27%;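 also: 0% = vehicle and 100% = reference inhibitor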
Target sequence (P9WQA3 whole entry, looked up): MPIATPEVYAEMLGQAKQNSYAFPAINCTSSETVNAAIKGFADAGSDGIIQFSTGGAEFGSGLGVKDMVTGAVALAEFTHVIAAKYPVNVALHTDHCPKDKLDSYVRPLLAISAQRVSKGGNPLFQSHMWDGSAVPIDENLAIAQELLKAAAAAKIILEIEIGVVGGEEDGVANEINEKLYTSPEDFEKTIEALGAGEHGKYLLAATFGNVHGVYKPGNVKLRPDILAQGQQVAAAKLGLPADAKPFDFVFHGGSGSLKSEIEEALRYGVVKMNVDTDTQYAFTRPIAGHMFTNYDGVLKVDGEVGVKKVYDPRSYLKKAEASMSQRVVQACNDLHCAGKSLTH
3CLpro inhibitor – SARS-CoV 3CLpro protease inhibition; P0C6X7; recombinant SARS-CoV 3CLpro, quenched FRET peptide cleavage; inhibition, % at 6 µM; actives 0.14% (n = 290,000); in the data active = inhibition above about 12%
BH1578 lux ind – induces V. cholerae light production without autoinducers; V. cholerae BH1578 lux reporter, luminescence, 6 h; activation, % at 18.7 µM; actives 0.16% (n = 350,000); AID 588436; in the data active = activation mostly above about 9.7%, no sharp cut-off
GDH-TPI inh – counter-screen for M. tuberculosis FBA inhibitors: GDH-TPI coupled enzymes; GDH-TPI coupled enzyme counterscreen, NADH absorbance; inhibition, % at 4.8 µM; actives 1.2% (n = 360,000); AID 588335; in the data active = inhibition above about 30%;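 also: 0% = DMSO wells and 100% = wells lacking the enzyme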
* = called active by the depositor; i = inactive; x = no result given; + = active, no number.

SMILES	PrPC surface inh	Mtb FBA inh	3CLpro inhibitor	BH1578 lux ind	GDH-TPI inh
c1cncc(CNCc2ccco2)c1	6.3	0.2	-1.3	-0.1	-9.0
O=C(NNC(=O)c1ccccc1-n1cccc1)c1cccnc1	7.0	-0.8	x	0.8	14.2
COc1ccc(C=CC(C)=NNC(=O)c2ccncc2)cc1	3.2	-0.2	x	-1.2	54.4*
C#CCn1c(O)c(N=NC(=O)C(O)c2ccccc2)c2ccccc21 (stereo not drawn)	-33.1	-0.2	5.1	-0.4	31.2*
Nc1ccc2nc(-c3cc(Cl)c(N)c(Cl)c3)[nH]c2c1	3.0	24.9	-1.2	i	35.4*
COc1cc(C=Cc2nnc3c4ccccc4cnn23)cc(OC)c1OC	-1.1	-0.5	x	-4.0	54.7*
COc1ccc2cc(CN(CC3CCCO3)S(=O)(=O)c3ccccc3Cl)c(=O)[nH]c2c1 (stereo not drawn)	0.9	6.2	-2.7	-6.2	31.9*
CCN(CC(=O)Nc1c(F)cccc1F)C(=O)c1ccc(S(=O)(=O)N2CCCC2)cc1	6.8	-2.9	x	-2.3	-2.8
COc1ccc(/C=N\NC(=O)/C(=C\Nc2nccc(C)n2)NC(=O)c2ccccc2)cc1	-0.9	-0.1	-2.9	-2.0	63.0*
COc1ccccc1CNS(=O)(=O)CCNC1CC1	-6.7	-3.3	x	-0.4	0.5
CCCCOc1ccc(C(=O)NC2CCCCN(Cc3ccc(Cl)cc3)C2=O)cc1 (stereo not drawn)	14.7	x	x	x	x
COc1ccc(C(C#N)CC(=O)c2ccc(OC)c(OCc3ccccc3)c2)cc1OC (stereo not drawn)	1.6	-2.8	x	i	-5.8
O=C(OCC(=O)N1CCN(C(=O)COC(=O)c2ccccc2NCCO)CC1)c1ccccc1NCCO	-4.4	161.7*	x	i	8.0
COc1cc(/C=N/n2nnnc2N)ccc1OC(C)C	-5.0	8.4	2.1	i	23.4
O=C(Cn1cncn1)c1ccc(F)cc1F	5.1	2.5	0.6	-0.4	0.0
COC(=O)c1cc2c(-c3ccccc3)cc3ccccn3c-2c1C(=O)OC	-18.3	-4.5	-2.5	-0.6	35.2*
CN(Cc1ccccc1)C(=O)CSc1nnc(-c2ccco2)n1-c1ccccc1	-7.9	1.1	-3.2	1.2	-10.7
COc1ccc(/C=C/C(=O)Nc2ccc3nc4n(c(=O)c3c2)CCCC4)cc1OC	0.1	-0.3	1.1	-0.2	36.5*
COc1ccc(-c2nc3c(s2)CN(S(C)(=O)=O)CC3)cc1OC	-14.1	127.3*	-2.0	0.6	2.5
CC(/C=N/NC(=O)Cc1cccs1)=C\c1ccco1	-4.0	-2.5	0.0	i	33.7*
Cc1cc2oc(=O)c(CC(=O)O)c(C)c2c2occ(C(C)(C)C)c12	-0.8	15.3	3.5	i	18.4
CCOC(=O)c1ccc(N2C(=O)C(O)=C(C(C)=O)C2c2ccc([N+](=O)[O-])cc2)cc1 (stereo not drawn)	-10.2	-2.6	7.7	i	31.8*
CCN1C(=O)/C(=C\N(C)C)NC1=S	-2.4	-3.6	5.1	-0.2	33.6*
c1ccc2c(c1)CCCN2c1nc2ccccc2n2cnnc12	-1.6	2.2	-0.7	-0.1	35.7*
COc1cc(C(=O)NS(=O)(=O)c2ccccc2C)ccc1Cc1cn(C)c2ccc(NC(=O)OC3CCCC3)cc12	x	x	15.3*	x	x
SMILES	PrPC surface inh	Mtb FBA inh	3CLpro inhibitor	BH1578 lux ind	GDH-TPI inh
COC(=O)c1ccc(/C=N/NC(=O)c2ccc3nc[nH]c3c2)cc1	-0.1	-2.4	2.5	-1.7	26.5
COc1ccc(CCNC(=O)Nc2cccs2)c(OC)c1	4.1	1.2	3.4	1.2	4.0
CSc1ccccc1OCc1cc(C(=O)N(Cc2nccn2C)C(C)C)no1	-1.6	0.1	-7.1	0.6	0.0
Cc1ccc(-c2c(NC(=O)C(C)C)n(C)c3ccccc3c2=O)cc1	3.8	4.6	1.7	i	9.0
CC(C)c1ccc(/C=N/Nc2ccc(C(=O)O)cc2)cc1	13.4	-1.4	4.4	1.6	31.0*
O=C1C=C(/C=C/c2ccccc2)C[C@@H](c2ccc(F)cc2)C1	9.4	-4.6	x	2.8	14.7
NC(=O)NC(=O)COC(=O)CCSc1ccccc1	9.3	0.5	0.6	i	-1.9
COc1cccc(-c2cc(=O)c3cc(NC(C)=O)ccc3[nH]2)c1	2.4	115.4*	-9.2	i	17.9
Cn1cc(/C=N/NC(N)=S)c2ccccc21	7.9	0.8	5.2	-0.3	37.0*
